# System: DYRK1B
# Conditions: concentration: 1 μM, replicates: in singlicate; n = 1
# 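Further: KINOMEscan kinase panel screen.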
row,Compound,%Inh
1,COc1cc(Nc2nccc(N3CCC(NC(=O)Nc4cc(C)ccc4C)C3)n2)cc(OC)c1OC (stereo not drawn) [GSK1379762],16%
2,COC(=O)c1c(-c2ccccc2)c2cc(OC)ccc2c(=O)n1Cc1ccccc1,12%
3,Cc1c(Cn2ccn3c(=O)cc(N4CCOCC4)nc23)cccc1C(F)(F)F [GSK2289044],21%
4,Cl.Oc1ccc(-c2nc(-c3ccccc3)[nH]c2-c2ccncc2)cc1 [SB-428218],0%
5,CC1=C(C(=O)Nc2cc3cn[nH]c3cc2F)C(c2ccc(C(F)(F)F)cc2)CC(=O)N1 (stereo not drawn) [GSK429286],0%
6,CCCc1ccc(S(=O)(=O)NC2CCN(c3ccnc(Nc4ccc(F)cc4)n3)C2)cc1 (stereo not drawn) [GSK1379715],0%
7,Cc1ccc(NC(=O)Nc2cccc(Cl)c2)cc1-c1ccc(C(=O)Nc2ccncc2)cc1 [GSK1398468],21%
8,O=S(=O)(c1ccc(-c2ccnc3[nH]ccc23)cc1)N1CCCC1 [GSK846226],11%
9,Cn1ccc2ncnc(Oc3ccc(NC(=O)Nc4ccccc4)cc3)c21,40%
10,CCn1c(-c2ccccn2)nc2cnccc21 [SB-736398],11%
11,CC(=O)Nc1nc2cnc(Nc3cc(NC(=O)c4cccc(CCC#N)c4)ccc3C)nc2s1,42%
12,Cc1cccc(-c2nc(C)cc(Nc3ccncc3)n2)n1 [GSK257997],13%
13,CS(=O)(=O)c1ccc(-c2c(-c3ncn[nH]3)sc(N3CCOCC3)c2C#N)cc1,0%
14,O=C(O)COc1ncnc2cc(-c3ccc4[nH]ncc4c3)sc12,41%
15,Cc1c(O)cccc1Nc1ccnc2ccc(C(F)(F)F)cc12.Cl [GW466413],0%
16,O=C(Nc1ccc2c(c1)OCO2)NC1CCN(c2ccnc(Nc3ccc(F)cc3)n2)C1 (stereo not drawn) [GSK1379724],0%
17,Cl.c1ccc(-c2n[nH]cc2-c2ccnc(-c3ccc(CN4CCOCC4)cc3)c2)nc1 [GW776245],0%
18,Cc1ccc(NC(=O)Nc2cc(C(C)(C)C)nn2-c2ccccc2)cc1 [GSK1014915],11%

# System: DYRK2
# Conditions: concentration: 1 μM, replicates: in singlicate; n = 1
row,Compound,%Inh
1,Cc1cccc(-c2nc(Nc3cccc(C(N)=O)c3)c3ccccc3n2)n1 [GW876019],34%
2,CC(C)(C)c1ccc(C(=O)Nc2cn3cc(-c4cccnc4)ccc3n2)cc1,51%
3,Clc1cc(Cl)cc(Nc2ccnc(Nc3cc(Cl)cc(Cl)c3)n2)c1 [GSK175726],0%
4,COc1ccc(CNC(=O)NC2CCN(c3ccnc(Nc4cc(OC)c(OC)c(OC)c4)n3)C2)cc1 (stereo not drawn) [GSK1379748],0%
5,Fc1cccc(COc2nnc(-c3ccc4c(c3)CCO4)o2)c1,3%
6,CN1C(=O)C(Nc2ccc(Cl)c(C(=O)O)c2)=C(c2ccc(Cl)cc2)C1=O [SB-404290],0%
7,Cn1cncc1-c1ccc2ncnc(Nc3ccc(OCc4ccccc4)cc3)c2c1 [GW320571],0%
8,Nc1ncnc2[nH]c(-c3ccccc3)nc12 [AH5015],68%
9,Cc1nnc(-c2ccc3occ(-c4ccc(S(C)=O)cc4)c3c2)[nH]1 (stereo not drawn),45%
10,Fc1cc(Cl)ccc1Nc1ccnc2cc(I)ccc12 [GW551191],4%
11,CC(C)(C)c1ccc(C(=O)Nc2cn3cc(Cl)ccc3n2)cc1,0%
12,C[C@@H]1CCCCN1c1cc(-c2ccc3c(N)n[nH]c3c2)nc(N)n1 [GSK2258759],10%
13,Cc1cccc(-c2nc(Nc3ccc4[nH]ncc4c3)c3ccccc3n2)n1 [GW857175],40%
14,Cc1cccc(-c2cc(Nc3ccncc3)c3ccccc3n2)n1 [GSK223675],18%
15,COc1cc2nccc(Nc3ccc(NC(=O)c4ccc(C)cc4)c(O)c3)c2cc1OC.Cl [GW440132],18%
16,COc1cc(Nc2nccc(N3CCC(NC(=O)Nc4cc(C)ccc4C)C3)n2)cc(OC)c1OC (stereo not drawn) [GSK1379762],19%
17,COC(=O)c1c(-c2ccccc2)c2cc(OC)ccc2c(=O)n1Cc1ccccc1,0%

row,Compound,%Inh
1,Cc1c(Cn2ccn3c(=O)cc(N4CCOCC4)nc23)cccc1C(F)(F)F [GSK2289044],14%
2,Cl.Oc1ccc(-c2nc(-c3ccccc3)[nH]c2-c2ccncc2)cc1 [SB-428218],0%
3,CC1=C(C(=O)Nc2cc3cn[nH]c3cc2F)C(c2ccc(C(F)(F)F)cc2)CC(=O)N1 (stereo not drawn) [GSK429286],0%
4,CCCc1ccc(S(=O)(=O)NC2CCN(c3ccnc(Nc4ccc(F)cc4)n3)C2)cc1 (stereo not drawn) [GSK1379715],0%
5,Cc1ccc(NC(=O)Nc2cccc(Cl)c2)cc1-c1ccc(C(=O)Nc2ccncc2)cc1 [GSK1398468],0%
6,O=S(=O)(c1ccc(-c2ccnc3[nH]ccc23)cc1)N1CCCC1 [GSK846226],35%
7,Cn1ccc2ncnc(Oc3ccc(NC(=O)Nc4ccccc4)cc3)c21,0%
8,CCn1c(-c2ccccn2)nc2cnccc21 [SB-736398],0%
9,CC(=O)Nc1nc2cnc(Nc3cc(NC(=O)c4cccc(CCC#N)c4)ccc3C)nc2s1,0%
10,Cc1cccc(-c2nc(C)cc(Nc3ccncc3)n2)n1 [GSK257997],14%
11,CS(=O)(=O)c1ccc(-c2c(-c3ncn[nH]3)sc(N3CCOCC3)c2C#N)cc1,14%
12,O=C(O)COc1ncnc2cc(-c3ccc4[nH]ncc4c3)sc12,66%
13,Cc1c(O)cccc1Nc1ccnc2ccc(C(F)(F)F)cc12.Cl [GW466413],0%
14,O=C(Nc1ccc2c(c1)OCO2)NC1CCN(c2ccnc(Nc3ccc(F)cc3)n2)C1 (stereo not drawn) [GSK1379724],3%
15,Cl.c1ccc(-c2n[nH]cc2-c2ccnc(-c3ccc(CN4CCOCC4)cc3)c2)nc1 [GW776245],0%
16,Cc1ccc(NC(=O)Nc2cc(C(C)(C)C)nn2-c2ccccc2)cc1 [GSK1014915],3%
